Assay results taken from PubChem BioAssay (EPA / NIEHS).
Inconclusive results are not listed. Some structures have more than one record in an assay (separate samples or runs), and their calls can disagree. The source made the active and inactive calls. How the source made its calls, unless noted: active means hit-call score of the fitted dose curve at least 0.9, where 1 is the maximum; inconclusive means response in the unintended direction; inactive means score below 0.9.

Tests used:
[1] = molecular target: Retinoic acid receptor RXR-alpha (Homo sapiens) (UniProt P19793); test: OT_NURR1_NURR1RXRa_0480: Odyssey Thera (OT) 8-hour HEK293T Protein Complementation Assay for Nurr1/retinoid X receptor (RXR) (AID 2283385)
Chain of Retinoic acid receptor RXR-alpha (Homo sapiens) (P19793 whole entry, looked up, the tested form may be a part): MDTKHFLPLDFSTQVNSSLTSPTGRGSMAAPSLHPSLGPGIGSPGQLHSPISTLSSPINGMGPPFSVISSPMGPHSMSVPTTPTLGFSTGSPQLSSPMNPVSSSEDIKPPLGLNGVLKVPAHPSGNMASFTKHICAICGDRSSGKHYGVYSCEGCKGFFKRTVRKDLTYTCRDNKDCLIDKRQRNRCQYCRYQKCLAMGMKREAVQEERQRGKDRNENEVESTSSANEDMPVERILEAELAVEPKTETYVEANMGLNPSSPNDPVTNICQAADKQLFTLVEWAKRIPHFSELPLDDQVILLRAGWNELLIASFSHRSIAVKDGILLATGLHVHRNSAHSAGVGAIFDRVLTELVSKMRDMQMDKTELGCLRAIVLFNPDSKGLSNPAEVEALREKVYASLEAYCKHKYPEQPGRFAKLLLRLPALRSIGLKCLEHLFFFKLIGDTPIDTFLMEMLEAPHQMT
Procedure, shortened: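 8 h compound exposure, HEK293T; Nurr1/RXRα fragment complementation; fluorescence intensity; positive fitting direction vs DMSO baseline.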

[2] = molecular target: Retinoic acid receptor RXR-alpha (Homo sapiens) (UniProt P19793); test: OT_NURR1_NURR1RXRa_1440: Odyssey Thera (OT) 24-hour HEK293T Protein Complementation Assay for Nurr1/retinoid X receptor (RXR) (AID 2283386)
Procedure, shortened: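 Interaction of Nurr1 with RXRα brings fused reporter fragments together in human HEK293T cells, restoring a functional reporter. Fluorescence intensity is measured 24 h after chemical treatment, and values are analysed in the positive direction against DMSO.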

[3] = molecular target: Peroxisome proliferator-activated receptor gamma (Homo sapiens) (UniProt P37231); test: OT_PPARg_PPARgSRC1_0480: Odyssey Thera (OT) 8-hour Protein-Complementation Assay for Peroxisome Proliferator-activated Receptor Gamma / SRC-1 Co-activator (AID 2283387);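 further: nuclear to cytoplasmic split Venus YFP fluorescence ratio reporting PPARg SRC-1 interaction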
Chain of Peroxisome proliferator-activated receptor gamma (Homo sapiens) (P37231 whole entry, looked up, the tested form may be a part): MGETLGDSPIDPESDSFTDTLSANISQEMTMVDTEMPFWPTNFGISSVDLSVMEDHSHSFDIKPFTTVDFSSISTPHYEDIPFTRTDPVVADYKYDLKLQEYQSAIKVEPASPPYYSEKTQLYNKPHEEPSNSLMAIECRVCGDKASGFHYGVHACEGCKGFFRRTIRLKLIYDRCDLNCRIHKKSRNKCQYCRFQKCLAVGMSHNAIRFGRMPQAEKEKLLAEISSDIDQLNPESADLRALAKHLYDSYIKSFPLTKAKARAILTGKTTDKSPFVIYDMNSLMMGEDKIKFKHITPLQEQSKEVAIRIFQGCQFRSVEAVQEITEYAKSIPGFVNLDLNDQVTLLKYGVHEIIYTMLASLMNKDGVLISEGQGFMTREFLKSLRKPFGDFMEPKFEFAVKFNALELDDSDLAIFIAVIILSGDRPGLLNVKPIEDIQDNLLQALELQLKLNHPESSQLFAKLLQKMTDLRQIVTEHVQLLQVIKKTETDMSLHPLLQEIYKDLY
Procedure, shortened: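 HEK293T transiently transfected with PPARg and SRC-1 fused to Venus YFP fragments, compounds 8 h at 37C. Fixed, Draq5-stained cells imaged; nuclear/cytoplasmic 488 nm fluorescence ratio over at least 350 cells per image; gain fitted versus DMSO.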

[4] = molecular target: Peroxisome proliferator-activated receptor gamma (Homo sapiens) (UniProt P37231); test: OT_PPARg_PPARgSRC1_1440: Odyssey Thera (OT) 24-hour Protein-Complementation Assay for Peroxisome Proliferator-activated Receptor Gamma/ SRC-1 Co-activator (AID 2283388)
Procedure, shortened: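 Readout: nuclear-to-cytoplasmic 488 nm fluorescence ratio, ≥350 cells per image, 8 images per well, after 24 h compound exposure of HEK293T expressing PPARg/SRC-1 split-YFP fusions. Activity fitted in positive direction against DMSO.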

[5] = CEETOX_H295R_11DCORT: CeeTox H295R High-throughput Steroidogenesis Assay for 11-Deoxycortisol (11DCORT) (AID 2283432; active means hit-call score of the fitted dose curve at least 0.9, where 1 is the maximum; inactive means score below 0.9;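 on AC50: 11-deoxycortisol secreted into the medium measured by LC-MS/MS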); conditions: actives raise or lower the signal
Procedure, shortened: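 H295R cells prestimulated 48 h with 10 uM forskolin, then exposed 48 h to chemical in 0.1% DMSO. 11-Deoxycortisol in medium quantified by HPLC-MS/MS after MTBE extraction; bidirectional fit versus DMSO. MTT viability read in same wells.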

[6] = CEETOX_H295R_OHPREG: CeeTox H295R High-throughput Steroidogenesis Assay for OH-Pregnenolone (OHPREG) (AID 2283434; active means hit-call score of the fitted dose curve at least 0.9, where 1 is the maximum; inactive means score below 0.9); conditions: actives raise or lower the signal
Procedure, shortened: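 Human adrenal H295R cells were prestimulated 48 h with 10 uM forskolin, then exposed 48 h to chemical in 0.1% DMSO. Medium 17alpha-hydroxypregnenolone was quantified by HPLC-MS/MS after MTBE extraction; bidirectional fitting versus DMSO baseline.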

[7] = CEETOX_H295R_OHPROG: CeeTox H295R High-throughput Steroidogenesis Assay for OH-Progesterone (OHPROG) (AID 2283435; active means hit-call score of the fitted dose curve at least 0.9, where 1 is the maximum; inactive means score below 0.9;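 further: 17alpha-hydroxyprogesterone secreted into medium measured by HPLC-MS/MS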); conditions: actives raise or lower the signal
Procedure, shortened: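 H295R, 10 uM forskolin prestim 48 h; cmpd in 0.1% DMSO 48 h; medium MTBE-extracted, HPLC-MS/MS for OH-progesterone; 7-pt std curve; bidirectional fit vs DMSO; MTT viability, chemicals diluted until viability >/=70%.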

[8] = CEETOX_H295R_ANDR: CeeTox H295R High-throughput Steroidogenesis Assay for Androstenedione (ANDR) (AID 2283436; active means hit-call score of the fitted dose curve at least 0.9, where 1 is the maximum; inactive means score below 0.9); conditions: actives raise or lower the signal
Procedure, shortened: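 H295R human adrenal cells (passages ≤10) were exposed to test chemicals for 48 h; androstenedione in medium was MTBE-extracted and quantified by HPLC-MS/MS against a 7-point standard curve. Bidirectional fitting used DMSO as baseline.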

[9] = molecular target: Bile acid receptor (Homo sapiens) (UniProt Q96RI1); test: OT_FXR_FXRSRC1_1440: Odyssey Thera (OT) 24-hour HEK293T Protein-Complementation Assay for Farnesoid X receptor/SRC-1 Co-activator (AID 2283384)
Chain of Bile acid receptor (Homo sapiens) (Q96RI1 whole entry, looked up, the tested form may be a part): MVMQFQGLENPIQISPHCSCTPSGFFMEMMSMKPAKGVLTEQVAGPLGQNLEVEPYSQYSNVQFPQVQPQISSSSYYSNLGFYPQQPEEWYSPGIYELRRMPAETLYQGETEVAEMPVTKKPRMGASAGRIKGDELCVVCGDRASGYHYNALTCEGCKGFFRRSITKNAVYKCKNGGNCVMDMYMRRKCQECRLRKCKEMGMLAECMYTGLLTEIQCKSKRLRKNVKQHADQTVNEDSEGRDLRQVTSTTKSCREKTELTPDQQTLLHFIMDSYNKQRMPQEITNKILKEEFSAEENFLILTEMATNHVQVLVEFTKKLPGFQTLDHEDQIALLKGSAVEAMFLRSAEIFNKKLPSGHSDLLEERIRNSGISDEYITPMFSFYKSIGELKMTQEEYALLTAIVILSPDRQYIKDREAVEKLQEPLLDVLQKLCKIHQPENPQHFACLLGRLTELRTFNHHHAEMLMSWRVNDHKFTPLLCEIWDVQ
Procedure, shortened: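 Compounds are applied to human kidney HEK293T cells expressing bait and prey fused to reporter protein fragments; after 24 h, reconstituted reporter fluorescence is measured. Activity is fitted as signal gain over DMSO.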

Measured: AC50

O=C1CCC(N2C(=O)c3ccccc3C2=O)C(=O)N1 (stereo unspecified)
inactive: [1] | [2] | [3] | [4]

COC(=O)c1ccccc1O
inactive: [1]

CC(C)CCCCCCOC(=O)c1ccc(C(=O)OCCCCCCC(C)C)c(C(=O)OCCCCCCC(C)C)c1
inactive: [1] | [2] | [3] | [4]

O=C(NS(=O)(=O)/C=C/c1ccccc1)c1ccc(F)cc1Cl
active: [1] 27.4 µM | [2] 15.2 µM | [4] 50 µM
inactive: [3]

COCCOc1cc2cc(C(=O)NC3CCN(C(C)C)CC3)n(CC(=O)Nc3ccc(Cl)cn3)c2cn1
inactive: [1] | [2]

CC(=O)OCCC(C)C
inactive: [1] | [2] | [3] | [4]

COC(=O)CC(=O)OC
inactive: [1] | [2] | [3]

Cn1c(=O)c2c(ncn2C)n(C)c1=O
inactive: [1] | [2] | [3]

Cc1ccc(N)cc1O
inactive: [1] | [2] | [3] | [4] | [5] | [6] | [8]
active: [2] 50 µM | [7] 39.8 µM

CNCc1ccc(NC(=O)c2c[nH]c3c2C(=O)CCC3)cc1
inactive: [1] | [2] | [3]

CCOC(=O)c1ccc(C2CCC(NC[C@H](O)COc3ccc(O)c(NS(C)(=O)=O)c3)CC2)cc1 (stereo partly specified)
active: [9] 28.8 µM | [2] 10.4 µM | [5] 2.78 µM | [6] 2.95 µM | [7] 5.6 µM
inactive: [3] | [4]

CC(=O)OC[C@H]1O[C@@](COC(C)=O)(O[C@H]2O[C@H](COC(C)=O)[C@@H](OC(C)=O)[C@H](OC(C)=O)[C@H]2OC(C)=O)[C@@H](OC(C)=O)[C@@H]1OC(C)=O
inactive: [1] | [2]
